# Most compounds without a hit are left out; they make up all but 4.2% or so of the library.
# PLK1 PBD inh: qHTS for Inhibitors of PLK1-PDB (polo-like kinase 1 - polo-box domain): Primary Screen. Serine/threonine-protein kinase PLK1 (Homo sapiens), P53350. Plk1 PBD binding of FITC phosphopeptide, fluorescence polarization. Potency, µM, inactives show max response, negative = inhibition, actives largely listed as inhibitors. 360,000 tested, 2.8% active. AID 720504, 2013; also: series mostly up to about 57 µM; nearly all actives have a fitted effect of over 65% in size
# Sfp PPTase inh: qHTS Assay for Inhibitors of Bacillus subtilis Sfp phosphopantetheinyl transferase (PPTase) | 4'-phosphopantetheinyl transferase ffp (Bacillus subtilis), Q9F4F7 | Biochemical Sfp PPTase activity, qHTS | Potency, µM, without a hit: largest response in the series, negative = inhibition, actives largely listed as inhibitors | 310,000 tested, 3.5% active | AID 1490, 2009;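 also: the enzyme is Sfp with the accession as filed and its product quenches rhodamine fluorescence; 0% = enzyme reaction without inhibitor and -100% = no enzyme wells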
#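 Fluorescence-quenching assay with 15 nM Sfp, 5 uM rhodamine-CoA and 12.5 uM BHQ-2-labelled ybbR peptide in pH 7.6 Hepes/MgCl2 buffer. Enzyme was pre-incubated with compound for 15 min at room temperature. Rate was taken from the 30-min fluorescence change (525/598 nm).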
# 12-LOX inh: Primary qHTS assay for inhibitors of human arachidonate 12S-lipoxygenase (ALOX12): Round 2; Polyunsaturated fatty acid lipoxygenase ALOX12 (Homo sapiens), P18054; purified 12hLO, xylenol orange hydroperoxide absorbance; Potency, µM (doses to about 108 µM), inactives show at the top dose activity change, negative = inhibition, usual class: inhibitors; 580,000 tested, 1.1% active
#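 Purified human 12hLO at 150 nM in 25 mM Hepes, 0.01% Triton X-100, pH 7.0, preincubated 15 min at room temperature with compound. Reaction started with 40 uM arachidonic acid, 30 min at room temperature. Hydroperoxide measured by Fe-xylenol orange, 573/405 nm absorbance ratio.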
# VDR inhibitor: Inhibitors of the vitamin D receptor (VDR): qHTS | Vitamin D3 receptor (Homo sapiens), P11473 | VDR-SRC2-3 peptide fluorescence polarization, 2 h | Potency, µM, for inactives: max response, negative = inhibition, actives largely listed as inhibitors | 400,000 tested, 0.93% active
# Target sequence (P11473 whole entry, looked up): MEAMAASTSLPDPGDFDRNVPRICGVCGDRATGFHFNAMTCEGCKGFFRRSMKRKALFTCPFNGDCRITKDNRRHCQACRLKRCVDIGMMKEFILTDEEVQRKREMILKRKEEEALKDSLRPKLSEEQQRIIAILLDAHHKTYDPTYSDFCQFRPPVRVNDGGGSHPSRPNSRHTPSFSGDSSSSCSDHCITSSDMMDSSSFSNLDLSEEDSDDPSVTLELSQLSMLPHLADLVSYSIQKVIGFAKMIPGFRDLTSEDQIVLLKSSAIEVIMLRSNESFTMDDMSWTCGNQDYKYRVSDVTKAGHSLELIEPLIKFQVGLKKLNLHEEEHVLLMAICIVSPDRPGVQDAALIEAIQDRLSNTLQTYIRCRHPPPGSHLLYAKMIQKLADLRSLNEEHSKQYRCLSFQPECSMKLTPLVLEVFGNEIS
#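 The screen uses fluorescence polarization to detect compounds that interfere with recruitment of the SRC2-3 coactivator peptide to VDR; plates are read after 2 h at room temperature.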
# * marks the source's active call; other numbers are inactive results; ? = inconclusive; · = not tested or not shown; [ ] = dose if it differs, or a comment. Calls follow the shape of the dose curve; as a rule, active = well fitted curve in the direction sought with a large enough effect; inconclusive = small, poorly fitted or top-dose-only effect, or another doubt; inactive = no such curve, though single readings can be large; an effect the other way counts as inactive or inconclusive. Unless noted, % is scaled to controls: 0 for no effect and ±100 for the full control effect; potency is read from the fitted curve at half-maximal effect.
SMILES,PLK1 PBD inh,Sfp PPTase inh,12-LOX inh,VDR inhibitor
CC1CN(C(=S)Nc2ccccc2)C(C)CN1C=O (stereo not given),1%,·,-17%,6%
CCOC(=O)C1C(C#N)=C(N)OC(C)=C1c1ccncc1 (stereo not given),-4%,17%,?,5%
O=c1c2ccccc2nc2ccc(NCc3ccco3)nn12,-9%,40µM*,-16%,1%
Cc1noc(C)c1CC(=O)NC1CCCc2c1[nH]c1ccccc21 (stereo not given),·,·,-5%,·
O=C(c1ccc(Cl)cc1)[C@@H]1[C@@H]2C(=O)N(c3cccc4ccccc34)C(=O)[C@@H]2C2c3ccccc3C=NN21 (stereo not given in full),24µM*,-11%,-1%,-12%
COc1ccc(OC)c(C(=O)NC(CC(N)=O)c2ccc(NCCN3CCOCC3)c([N+](=O)[O-])c2)c1 (stereo not given),-6%,15%,?,4%
CCN(c1ccccc1)c1cc2ccccc2c(=O)[nH]1,30µM*,-10%,-22%,?
COc1ccc(C(=O)N2CCCC(CCC(=O)NCc3ccc(F)c(F)c3)C2)o1 (stereo not given),?,56µM*,-17%,?
Cc1ccc2nc(-c3ccc(C)o3)cc(C(=O)O)c2c1,·,·,5µM*,·
CCc1nnc(NC(=O)c2ccc(S(=O)(=O)N3CCc4ccccc4C3)cc2)s1,30µM*,5%,12%,?
CC(=O)c1c(N2CCN(c3cccc(Cl)c3)CC2)nc(=S)n(-c2ccccc2)c1C,-17%,23%,35µM*,-19%
CNc1oc(C)nc1S(=O)(=O)c1ccccc1,?,32µM*,-1%,-18%
CN1CCN(c2ccc(S(=O)(=O)N3CCCCC3)cc2NC(=O)c2ccc3ccccc3c2)CC1,-3%,40µM*,?,-8%
Cc1cccc(C(=O)OCC(=O)NC2CC2)c1O,6%,·,-10%,-9%
COc1cc(/C=N/NC(=S)NCCN2CCOCC2)ccc1O,-4%,50µM*,19%,-8%
Cc1ccc(C(C)(C)C)c(OCCCn2ccnc2)c1,0%,-14%,-19%,-11%
Cc1ccc(S(=O)(=O)/C=C\C#N)cc1,·,45µM*,64%,2.8µM*
COc1cccc(/C=N/Nc2ncnc(N)c2[N+](=O)[O-])c1OC,-9%,45µM*,·,-29%
CC(=O)Nc1ccc(Nc2nc(-c3cc4ccccc4oc3=O)cs2)cc1,-8%,-7%,?,4%
CCOC(=O)Cn1c(C)cc(COC)c(C#N)c1=O,-11%,15%,-14%,-7%
CC1Cc2ccccc2N1Cc1cc(=O)n2ccsc2n1 (stereo not given),24µM*,-24%,-19%,-13%
O=C(NN1C(=O)CSC1=S)c1cccnc1,-8%,56µM*,0%,-16%
Cc1c(Cl)cccc1NC(=S)NCc1cccs1,-13%,4%,?,7%
O=C(CN1CCN(c2ccc(O)cc2)CC1)Nc1cc(S(=O)(=O)N2CCCCC2)ccc1Cl,1%,56µM*,?,-6%
O=C(N/N=C/c1sc(N2CCCCC2)nc1-c1cccs1)C1CC1,-14%,56µM*,3%,-8%
SMILES,PLK1 PBD inh,Sfp PPTase inh,12-LOX inh,VDR inhibitor
CC(=O)CCN1CCOCC1,-3%,-9%,-2%,12%
COc1cc(C(=O)NC2CCN(CC(=O)Nc3cccc(C)c3C)CC2)cc(OC)c1OC,27µM*,9%,0%,-20%
Cc1c(OC(C)C(=O)NCCCN2CCOCC2)ccc2c3c(c(=O)oc12)CCCC3 (stereo not given),-8%,11%,0%,-7%
Cc1cc(NC(=O)C(C)C)ncc1NC(=O)c1ccccn1,27µM*,79µM*,-12%,-17%
c1ccc(CNc2ncnc3ccc(-c4cccnc4)cc23)cc1,·,27%,-11%,28µM*
Cc1ccc(-c2csc(NC(=O)CCCc3cccs3)n2)cc1,17µM*,18%,-6%,-14%
COC(=O)c1cc(-c2cccnc2)nc2ccccc12,·,·,-15%,·
Cc1cc(O)c(C(C)C)cc1NC(=O)Nc1ccc([N+](=O)[O-])cc1,6%,·,?,12%
Cc1ccc(C(=O)NC(=S)Nc2cccc(NC(=O)c3ccccc3)c2)cc1[N+](=O)[O-],-6%,-6%,25µM*,-11%
O=C(NCc1ccco1)c1ccc(OCC2CCCO2)cc1 (stereo not given),-4%,-1%,-18%,10%
COCCn1c(C)cc(C2=NNC(=Nc3ccc(OC)cc3)SC2)c1C,?,50µM*,·,-15%
CC(C)C(=O)Nc1ccc(NC(=O)c2cccc3c(Br)cccc23)cc1,27µM*,7%,0%,?
O=C1NN(c2ccccc2)C(=O)/C1=C\c1ccc2c(c1)OCO2,27µM*,4%,?,-10%
CCCC(C)C(=O)Nc1cc(C(=O)OCC)cc(C(=O)OCC)c1 (stereo not given),·,·,-1%,·
O=[N+]([O-])CC(=Nc1ccc(Cl)cc1)N/N=C\c1oc(O)c2ccccc12,17µM*,-13%,4µM*,?
O=c1c2ccccc2sn1-c1cc(S(=O)(=O)N2CCOCC2)ccc1N1CCCCC1,·,·,·,28µM*
CC(Oc1cccc(Br)c1)C(=O)N1CCCN(C)CC1 (stereo not given),3%,15%,?,-10%
Cc1ccc(C)c(N2CCN(S(=O)(=O)c3c(C)nc4sccn4c3=O)CC2)c1,·,·,-10%,4%
CCCc1nc2ccc(C(=O)OC)cn2c1Cc1ccccc1,-1%,·,?,·
Cc1nc(-c2cn(C3CCCN(C(=O)c4ccc(F)c(Cl)c4)C3)nn2)no1 (stereo not given),·,·,8%,·
O=C(CNC(=O)OCc1ccccc1)NCC(=O)Oc1ccc([N+](=O)[O-])cc1,12µM*,·,-22%,-27%
COCc1c(C(=O)N/N=C/c2ccco2)nnn1-c1nonc1N,1%,8%,-6%,?
NS(=O)(=O)c1cccc(NC(=O)c2cc(=O)c3ccccc3o2)c1,-1%,-6%,?,-9%
O=C(O)[C@H]1CCCC[C@H]1C(=O)Nc1ccc(S(=O)(=O)N2CCOCC2)cc1,2%,14%,-6%,-1%
CCc1c2c(nc3ccccc13)OC(C)C2 (stereo not given),·,16%,·,·
CCOP(=O)(OCC)C(NC(=O)Nc1ccc(Cl)c(Cl)c1)C(N)=O (stereo not given),-9%,3%,?,3%
NC(=O)c1ccccc1NC(=O)Cc1cccs1,2%,15%,-2%,20%
O=C(N[C@H]1CCOC[C@H]1C1CCOCC1)c1ccc(CN2CCCC2)o1,·,·,35%,·

# Assay outcomes (PubChem)
